PAFAH2 FP inh: inhibitors of human PAFAH2; 0.99% of 340,000 active; recombinant PAFAH2, FP-rhodamine activity probe, fluorescence polarization; AID 492956; inhibition, % at 3.39 µM; Q99487;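 active means inhibition above the mean over all tested compounds plus 3 SD, cut at about 30% in these data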;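 further: inhibitors block probe labeling of enzyme so polarization drops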
Fam108B inh: blocks mouse Fam108B hydrolase in RBBP9 counter-screen; inhibition, % at 9.51 µM; recombinant Fam108B, FP-Rh probe fluorescence polarization; 0.33% of 300,000 active;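 active means inhibition above the screen mean inhibition plus 3 SD, computed separately per campaign, cut at about 18% in these data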;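 further: inhibitors lower polarization as less probe binds the enzyme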
PAFAH1B3 inh: PAFAH1B3 (human) inhibition; 0.28% of 340,000 active; recombinant PAFAH1B3, FP-rhodamine probe, fluorescence polarization; inhibition, % at 3.39 µM;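 active means inhibition above the screen-wide average of all tested compounds plus 3 SD, cut at about 25% in these data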
Target sequence (Q15102 whole entry, looked up): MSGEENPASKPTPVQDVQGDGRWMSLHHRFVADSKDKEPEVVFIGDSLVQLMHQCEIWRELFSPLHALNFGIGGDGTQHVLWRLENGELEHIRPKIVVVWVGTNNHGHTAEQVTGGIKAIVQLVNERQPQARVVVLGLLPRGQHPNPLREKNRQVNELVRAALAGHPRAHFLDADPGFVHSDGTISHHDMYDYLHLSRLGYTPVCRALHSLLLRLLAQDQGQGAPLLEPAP
PME-1 primary: blocks human protein phosphatase methylesterase 1. Q9Y570. recombinant PME-1, FP-Rh probe fluorescence polarization. inhibition, % at 5.9 µM. 0.53% of 320,000 active;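 active means inhibition above the campaign mean of all compounds plus 3 SD, cut at about 26% in these data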;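 further: competitive labeling of PME-1 active site by serine hydrolase directed probe; inhibitors block probe labeling so polarization falls and inhibition rises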
pPAFAH FP inh: inhibitors of human plasma PAF acetylhydrolase (pPAFAH); Q13093; recombinant pPAFAH, FP-rhodamine probe fluorescence polarization; inhibition, % at 3.39 µM; 1.5% of 330,000 active; AID 463082;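 active means inhibition above the mean inhibition across the screen plus 3 SD, cut at about 25% in these data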;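 further: inhibitors block binding of the rhodamine activity-based probe so polarization drops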
Target sequence (Q13093 whole entry, looked up): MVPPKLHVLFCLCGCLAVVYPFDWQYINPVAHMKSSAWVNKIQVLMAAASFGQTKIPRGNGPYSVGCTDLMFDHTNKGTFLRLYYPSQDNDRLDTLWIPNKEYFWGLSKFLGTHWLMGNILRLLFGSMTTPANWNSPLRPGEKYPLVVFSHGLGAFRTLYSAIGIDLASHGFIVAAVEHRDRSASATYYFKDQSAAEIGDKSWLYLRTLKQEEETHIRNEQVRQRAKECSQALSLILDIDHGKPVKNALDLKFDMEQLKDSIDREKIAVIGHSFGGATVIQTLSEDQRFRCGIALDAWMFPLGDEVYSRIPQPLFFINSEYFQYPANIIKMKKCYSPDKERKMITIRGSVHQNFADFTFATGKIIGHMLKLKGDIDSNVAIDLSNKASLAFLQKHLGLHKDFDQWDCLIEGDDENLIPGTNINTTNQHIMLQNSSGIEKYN
PAFAH1B2 FP inh: inhibitors of human PAFAH1B2; P68402; recombinant PAFAH1B2, FP-rhodamine activity probe, fluorescence polarization; inhibition, % at 3.39 µM; 1.2% of 340,000 active; AID 492953;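 active means inhibition above the mean of all tested compounds plus 3 SD, cut at about 24% in these data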
Large screens that a line does not name were inactive. A selection: hits, their analogues and other compounds. The true share with any hit is near 2.9%.

COc1ccc(NS(=O)(=O)c2ccc(NC(=S)NC(=O)C(C)C)cc2)cc1	none
CCC(CC)COC(=O)C1=C(C)NC(=O)NC1c1ccc(N(C)C)cc1 (stereo not given)	PAFAH1B2 FP inh 28
CC(=O)Nc1ccc(NC(=O)C(C)OC(=O)C(C)SCC(=O)Nc2ccc(F)cc2)cc1 (stereo not given)	none
O=C(OCCOc1cccc(Cl)c1)c1cc(S(=O)(=O)N2CCOCC2)ccc1F	pPAFAH FP inh 31
Cc1ccc(CCNS(=O)(=O)c2ccc(C)cc2)cc1	PAFAH1B2 FP inh 26.1
CC1=C(C(=O)OCCc2ccccc2)C(c2ccsc2)NC(=O)N1C (stereo not given)	pPAFAH FP inh 28, PAFAH1B2 FP inh 68
Nc1c(C(=O)N/N=C/c2cccnc2)oc2nc(-c3ccco3)cc(-c3ccco3)c12	none (no result: PAFAH2 FP inh, PAFAH1B3 inh, PAFAH1B2 FP inh)
CN1C(=O)c2ccc(Oc3ccccc3)cc2C1=O	none
COc1ccc(CCn2c(C(C)C)nc3oc4ccccc4c(=O)c3c2=O)cc1	none
CC1CCN(c2ccccc2NC(=O)c2cc([N+](=O)[O-])ccc2N2CCOCC2)CC1	PAFAH1B2 FP inh 26.9
O=C1c2cccnc2C(=O)N1CO	none
CC(C)(C)[C@H]1COC(=O)[C@@H](Cc2ccc(F)cc2)C/C=C\C[C@@H](CC(=O)N[C@H](CO)Cc2ccccc2)C(=O)N1	PAFAH1B2 FP inh 66.2 (no result: Fam108B inh, PME-1 primary)
CCN(CC)S(=O)(=O)c1ccc2[nH]cc(C(=O)NC3CC3)c(=O)c2c1	none
CC(=O)c1ccc(OCCCC(=O)OCc2nnc(-c3ccc(Cl)cc3)o2)cc1	none
O=C(NNC(=O)c1ccccc1O)c1ccc(Cl)c(S(=O)(=O)N2CCc3ccccc32)c1	pPAFAH FP inh 30
CCN(CC)c1ccc(/C=N/N(c2ccccc2)c2ccccc2)c(O)c1	none
O=C(O)c1ccn2c(C(=O)c3ccccc3)c(-c3ccccc3)cc2c1	PAFAH1B2 FP inh 38
COc1ccc(C(=O)NCC2(c3ccccc3)CCOCC2)cc1[N+](=O)[O-]	none
COc1cc2c(=O)n(CCC(=O)NCC3CCCO3)c(=O)n(CC(=O)Nc3ccc(C)cc3C)c2cc1OC (stereo not given)	none
COCCCn1c(SC(C)C(=O)Nc2c(C)n(C)n(-c3ccccc3)c2=O)n[nH]c1=O (stereo not given)	none (no result: Fam108B inh, PME-1 primary, pPAFAH FP inh)
COc1ccc(N2Cc3ccc(C(=O)N/N=C\c4ccc(O)cc4O)cc3C2)cc1	Fam108B inh 50, PME-1 primary 48, pPAFAH FP inh 39 (no result: PAFAH2 FP inh, PAFAH1B3 inh, PAFAH1B2 FP inh)
O=C(c1ccc(CS(=O)(=O)Cc2ccc(Cl)cc2)o1)N1CCCC1	pPAFAH FP inh 25.9
CCN(c1ccccc1)S(=O)(=O)c1ccc(Cl)c(NC(=O)COC(=O)c2ccc(O)cc2)c1	PAFAH2 FP inh 67, pPAFAH FP inh 34
Cc1ccc(C2(c3noc(CN4CCC(C(=O)N5CCOCC5)CC4)n3)CCCC2)cc1	PAFAH1B2 FP inh 27
Nc1c(C(=O)c2ccccc2)sc2snc(SCC(=O)c3ccccc3)c12	PAFAH2 FP inh 43.9, pPAFAH FP inh 27.1
S=C(NCCN1CCOCC1)N/N=C/c1cccs1	none
COc1ccc(C=Nc2cccnc2N)cc1	pPAFAH FP inh 27
Cc1cccc(C(=O)N[C@H](C(=O)NCCc2ccc(S(N)(=O)=O)cc2)C(C)C)c1	none
CCOc1ccc(Br)cc1S(=O)(=O)Nc1ccc(C(=O)Nc2ccccc2OC)cc1	pPAFAH FP inh 29
CCCn1c(=O)c2ccccc2n2c(Sc3nnnn3-c3ccccc3)nnc12	pPAFAH FP inh 27
Cc1cc(NC(=O)C2(c3ccccc3)CCCC2)no1	PAFAH1B2 FP inh 25
Nc1cc(C(F)(F)F)ccc1Nc1ccccc1	none
Cc1ccc(S(=O)(=O)NCCCNS(=O)(=O)c2ccc(C)cc2)cc1	pPAFAH FP inh 26.0 (no result: Fam108B inh)
CCN(c1ccccc1)S(=O)(=O)c1ccc(OC)c(NC(=O)C2=NN(c3ccccc3)C(=O)CC2)c1	none (no result: Fam108B inh, PME-1 primary, pPAFAH FP inh)
O=C(/C(=N/N=C/c1ccc(O)c(O)c1)c1ccccc1)c1ccccc1	Fam108B inh 22.0, PME-1 primary 30.1, pPAFAH FP inh 29.7
O=C1CC(c2ccccc2)CN1C(=O)c1cccnc1 (stereo not given)	none
N#Cc1ccsc1NC(=O)CSc1nnc(-c2ccccc2)o1	pPAFAH FP inh 34.1
O=S(=O)(NCCN1CCOCC1)c1ccc(F)c(Cl)c1	none
COc1ccc(N2CCN(CCCNC(=O)C(=O)c3c(C)[nH]c4ccccc34)CC2)cc1	none
Cc1onc(NC(=O)NC(=O)c2c(F)cccc2Cl)c1Br	none
N#Cc1c(-c2ccc(Cl)cc2)ccnc1N1CCOCC1	none
COc1ccc(/C=C2\SC(=S)N(c3cccnc3)C2=O)cc1	none
O=C(CSc1nnc(-c2ccccc2)o1)Nc1ccccc1F	none
O=C(CSc1nc2ccccc2s1)NCCOc1ccccc1	PAFAH1B2 FP inh 27
O=C(NCc1cccnc1)C(=O)Nc1nc(C23CC4CC(CC(C4)C2)C3)cs1	PAFAH1B2 FP inh 33
O=C(COC(=O)/C=C/c1ccco1)Nc1ncc(C(F)(F)F)cc1Cl	none
CN1CCc2c(sc(/N=C/c3cc(C(C)(C)C)ccc3O)c2C#N)C1	none
CCN(c1ccccc1)S(=O)(=O)c1ccc(Cl)c(C(=O)OCC(=O)NC(=O)C(C)C)c1	none
COc1cc(NC(=O)c2ccc(COc3ccccc3Br)o2)cc(OC)c1OC	pPAFAH FP inh 26
CN(C1CCCCC1)S(=O)(=O)c1ccc2c(c1)c(=O)c(C(=O)NCCCN1CCCC1)cn2C	none
Oc1ccc(N=C/C=C/c2cccc(Br)c2)cc1-c1nc2ccccc2s1	pPAFAH FP inh 37
COc1ccc(C(=O)N(CCc2ccccc2)Cc2ccccc2)cc1S(=O)(=O)N1CCOCC1	pPAFAH FP inh 27
CC1(C)CC(=O)C2=C(C1)N(CCN1CCOCC1)C1=C(C(=O)CC(C)(C)C1)C2c1cccc(F)c1	PME-1 primary 28
O=C(COC(=O)/C=C/c1ccccc1)NCc1ccc2c(c1)OCO2	none (no result: Fam108B inh, PME-1 primary)
O=S(=O)(O)c1cc(O)c(N=Nc2ccc(O)cc2O)c2ccccc12	PAFAH2 FP inh 90, PAFAH1B3 inh 90, PAFAH1B2 FP inh 87 (no result: Fam108B inh, PME-1 primary, pPAFAH FP inh)
Oc1c(Cl)cc(Cl)cc1C=Nc1ccccc1N1CCCC1	pPAFAH FP inh 30 (no result: PAFAH2 FP inh, PAFAH1B3 inh, PAFAH1B2 FP inh)
COc1ccccc1NC(=O)C(=O)NNS(=O)(=O)c1ccc2ccccc2c1	PAFAH1B2 FP inh 34
O=[N+]([O-])c1cc(-c2csc(NCCc3nc4cc(Cl)c(Cl)cc4n3CCCO)n2)ccc1Cl	pPAFAH FP inh 31
CCOc1cc(/C=C(/NC(C)=O)C(=O)O)cc(Cl)c1OCc1ccc(Br)cc1	pPAFAH FP inh 31
Cc1ccc(S(=O)(=O)N2CCOCC2)cc1NC(=O)COC(=O)CNC(=O)c1ccc(Oc2ccccc2)cc1	pPAFAH FP inh 28.4
COc1ccc(C)cc1NC(=O)c1ccc(NS(=O)(=O)c2cccs2)cc1	pPAFAH FP inh 32
COc1ccccc1/C=C/C(=O)N1CCc2cc(OC)c(OC)cc2C1C (stereo not given)	none

Source: PubChem (The Scripps Research Institute Molecular Screening Center)
